This is an account of results in PubChem BioAssay.

Calls of active or inactive are those of the source.

Assay [1] can be described thus: binders of probe aFSTL3 on microarray, primary screen, stem cell growth factor project, biochemical, small-molecule microarray, fluorescence 635/667 (AID 1064).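 Further: measures binding of the biotinylated anti-FSTL3 antibody to printed compounds.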 The following applies: higher = more signal.
Assay [2] can be described thus: binders from COS7 lysate, DM2A8 probe, primary screen, torsin A project, cell lysate, small-molecule microarray, fluorescence 635/667 (AID 1065). The following applies: higher = more signal, COS7 lysate expressing mutant human TOR1A.
Assay [3] is described as follows: binders of probe aFGF2 on microarray, primary screen, stem cell growth factor project, biochemical, small-molecule microarray, fluorescence 635/667 (AID 1067).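 Further: measures binding of biotinylated aFGF2 protein to printed compounds on slides; z-score merges feature fluorescence and signal-to-noise across triplicate slides.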 The following applies: higher = more signal.
Assay [4] is described as follows: binders of probe aFGF10 on microarray, primary screen, stem cell growth factor project, biochemical, small-molecule microarray, fluorescence 635/667 (AID 1071).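 Further: score merges 667 nm spot intensity and signal to noise from triplicate slides.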 Conditions: higher = more signal.
Assay [5] addresses Neurogenic locus notch homolog protein 2 (Homo sapiens) (UniProt Q04721). Kind of assay: Notch2 binders on small-molecule microarrays, primary screen, biochemical, small-molecule microarray, 635 nm fluorescence, stem cell growth factors (AID 1073). Conditions: Notch2 binding, higher = more signal.
The target in assay [6] is Pro-neuregulin-1, membrane-bound isoform (Homo sapiens) (UniProt Q02297). Kind of assay: NRG1 binders on small-molecule microarrays, primary screen, psychiatric disease protein project, biochemical, small-molecule microarray, fluorescence 635/667 (AID 1075).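 Further: score combines 667 nm spot fluorescence with signal to noise.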 Conditions: NRG1 binding, 635 nm fluorescence, higher = more signal.
The test system of assay [7] is Neuregulin-1 EGF-like domain. Kind of assay: binders of neuregulin-1 EGF-like domain, primary screen, biochemical, small-molecule microarray, 635 nm fluorescence (AID 1081).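 Further: binding of the protein to compounds printed on small-molecule microarray slides.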 Conditions: small-molecule microarray binding, higher = more signal.
A short description of assay [8]: FRG1 promoter luciferase signal modulators, primary screen, FRG1 inhibition for FSHD, cell-based, C2C12 myotubes, firefly/Renilla luciferase, luminescence (AID 1084). Conditions: higher = more signal, called active from +8 up or from −8 down.
The nature of assay [9]: binders of probe aFST on microarray, primary screen, stem cell growth factor project, biochemical, small-molecule microarray, fluorescence 635/667 (AID 1086).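 Further: score merges 667 nm fluorescence with signal-to-noise of each printed compound spot.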 Conditions: higher = more signal.
Assay [10] can be described thus: binders of probe aHhip on microarray, primary screen, stem cell growth factor project, biochemical, small-molecule microarray, fluorescence 635/667 (AID 1087).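 Further: score merges spot fluorescence at 667nm with spot signal to noise ratio.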 The following applies: higher = more signal.

Sequence of Pro-neuregulin-1, membrane-bound isoform (Homo sapiens) (Q02297 whole entry, looked up, the tested form may be a part, canonical isoform): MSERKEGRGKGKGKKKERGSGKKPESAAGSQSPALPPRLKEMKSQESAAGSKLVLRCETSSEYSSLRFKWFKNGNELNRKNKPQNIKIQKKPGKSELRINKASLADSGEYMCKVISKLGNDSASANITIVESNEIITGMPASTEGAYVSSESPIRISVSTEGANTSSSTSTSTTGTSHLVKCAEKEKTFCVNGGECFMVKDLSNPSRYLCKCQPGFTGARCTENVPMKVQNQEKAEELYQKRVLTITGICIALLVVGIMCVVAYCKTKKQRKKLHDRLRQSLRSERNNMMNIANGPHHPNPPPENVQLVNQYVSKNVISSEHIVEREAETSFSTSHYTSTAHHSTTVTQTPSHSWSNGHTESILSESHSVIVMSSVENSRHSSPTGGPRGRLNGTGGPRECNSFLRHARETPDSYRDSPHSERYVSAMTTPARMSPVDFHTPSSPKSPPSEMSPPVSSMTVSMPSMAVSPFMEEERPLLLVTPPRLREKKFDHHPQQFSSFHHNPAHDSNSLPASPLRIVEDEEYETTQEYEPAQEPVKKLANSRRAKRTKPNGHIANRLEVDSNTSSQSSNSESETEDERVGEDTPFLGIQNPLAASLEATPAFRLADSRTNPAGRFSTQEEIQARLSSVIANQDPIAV
Sequence of Neurogenic locus notch homolog protein 2 (Homo sapiens) (Q04721 whole entry, looked up, canonical isoform): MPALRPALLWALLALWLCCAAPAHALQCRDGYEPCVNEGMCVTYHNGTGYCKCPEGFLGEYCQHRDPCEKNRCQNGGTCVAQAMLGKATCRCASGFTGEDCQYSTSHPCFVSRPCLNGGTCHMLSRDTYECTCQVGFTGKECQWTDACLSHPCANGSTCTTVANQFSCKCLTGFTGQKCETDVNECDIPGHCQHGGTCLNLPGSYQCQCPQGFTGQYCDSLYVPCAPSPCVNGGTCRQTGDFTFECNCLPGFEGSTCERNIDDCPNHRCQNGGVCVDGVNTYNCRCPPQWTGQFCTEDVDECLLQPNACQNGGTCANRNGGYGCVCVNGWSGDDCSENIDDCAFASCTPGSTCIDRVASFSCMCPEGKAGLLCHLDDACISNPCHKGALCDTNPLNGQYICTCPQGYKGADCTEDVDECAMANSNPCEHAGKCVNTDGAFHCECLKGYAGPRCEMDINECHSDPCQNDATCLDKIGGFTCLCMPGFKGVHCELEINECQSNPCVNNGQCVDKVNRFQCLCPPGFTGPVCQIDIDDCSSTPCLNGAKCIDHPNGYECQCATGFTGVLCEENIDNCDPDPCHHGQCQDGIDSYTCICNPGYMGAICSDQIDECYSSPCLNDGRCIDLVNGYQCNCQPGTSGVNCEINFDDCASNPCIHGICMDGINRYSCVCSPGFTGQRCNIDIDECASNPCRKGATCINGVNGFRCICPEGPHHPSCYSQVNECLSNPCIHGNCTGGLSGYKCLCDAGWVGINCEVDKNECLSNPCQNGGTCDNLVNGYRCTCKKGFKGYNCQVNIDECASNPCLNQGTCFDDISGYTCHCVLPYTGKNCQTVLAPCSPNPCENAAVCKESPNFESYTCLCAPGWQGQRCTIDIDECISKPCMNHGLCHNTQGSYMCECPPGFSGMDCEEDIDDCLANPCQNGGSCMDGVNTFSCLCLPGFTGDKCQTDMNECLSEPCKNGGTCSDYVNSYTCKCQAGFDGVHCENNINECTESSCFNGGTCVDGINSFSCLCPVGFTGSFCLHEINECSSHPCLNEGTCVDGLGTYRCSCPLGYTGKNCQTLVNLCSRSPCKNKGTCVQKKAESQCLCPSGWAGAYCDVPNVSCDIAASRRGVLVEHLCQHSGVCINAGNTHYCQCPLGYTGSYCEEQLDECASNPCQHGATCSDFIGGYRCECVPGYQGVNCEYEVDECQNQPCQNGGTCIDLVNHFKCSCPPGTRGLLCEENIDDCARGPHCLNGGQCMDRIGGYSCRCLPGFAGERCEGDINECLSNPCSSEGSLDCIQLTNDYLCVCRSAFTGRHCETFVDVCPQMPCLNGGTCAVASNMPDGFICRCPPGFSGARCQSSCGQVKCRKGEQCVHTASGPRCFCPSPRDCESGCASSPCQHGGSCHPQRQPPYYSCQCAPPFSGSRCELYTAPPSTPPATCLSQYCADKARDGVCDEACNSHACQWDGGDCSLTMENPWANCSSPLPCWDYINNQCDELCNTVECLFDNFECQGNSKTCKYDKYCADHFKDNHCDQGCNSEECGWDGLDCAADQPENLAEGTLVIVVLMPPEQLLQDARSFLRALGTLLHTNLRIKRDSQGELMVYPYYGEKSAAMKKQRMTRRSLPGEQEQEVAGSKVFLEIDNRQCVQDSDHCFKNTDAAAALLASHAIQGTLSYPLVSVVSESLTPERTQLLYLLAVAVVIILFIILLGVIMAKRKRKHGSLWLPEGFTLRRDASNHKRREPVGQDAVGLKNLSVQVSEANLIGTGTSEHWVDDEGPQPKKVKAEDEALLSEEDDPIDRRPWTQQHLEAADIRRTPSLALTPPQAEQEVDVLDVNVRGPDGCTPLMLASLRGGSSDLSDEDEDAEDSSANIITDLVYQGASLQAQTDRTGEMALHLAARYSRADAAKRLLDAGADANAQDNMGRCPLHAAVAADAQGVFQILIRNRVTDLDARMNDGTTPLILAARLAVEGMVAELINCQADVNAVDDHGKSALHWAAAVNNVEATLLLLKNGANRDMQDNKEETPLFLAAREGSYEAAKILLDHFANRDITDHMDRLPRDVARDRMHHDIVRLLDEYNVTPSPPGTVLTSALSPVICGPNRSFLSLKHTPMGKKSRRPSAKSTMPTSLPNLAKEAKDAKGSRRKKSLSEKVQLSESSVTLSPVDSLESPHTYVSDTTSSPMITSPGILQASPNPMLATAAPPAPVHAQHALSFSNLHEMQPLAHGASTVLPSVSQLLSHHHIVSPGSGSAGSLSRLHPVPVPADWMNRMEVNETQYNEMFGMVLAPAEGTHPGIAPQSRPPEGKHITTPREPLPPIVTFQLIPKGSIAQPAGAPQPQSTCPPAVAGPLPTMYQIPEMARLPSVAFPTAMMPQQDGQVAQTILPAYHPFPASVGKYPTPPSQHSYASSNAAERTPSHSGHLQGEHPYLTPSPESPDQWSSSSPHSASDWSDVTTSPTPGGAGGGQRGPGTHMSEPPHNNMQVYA

Consider `CC(C)C[C@@H]1NC(=O)[C@H]2C[C@@H](C(=O)NCCCCCN)[C@@H](c3cccc(OCCO)c3)N2C1=O`, for which the composite z-score was 0.721 in assay [1]; -0.1 in assay [2]; -0.107 in assay [3]; 0.0414 in assay [4]; -0.182 in assay [5]; 0.896 in assay [6]. Besides, the composite z-score in assay [7] was 1.24; in assay [9], -0.565; in assay [10] it was -0.0645. Besides, the z-score in assay [8] was -0.599 (inactive).
Take `COc1ccc([Si](C)(C)[C@H]2[C@H](CCO)O[C@@]3(C(=O)N(Cc4ccccc4)c4ccc(N5C(=O)c6ccccc6Oc6ccccc65)cc43)[C@@H]2C)cc1`: the composite z-score in assay [1] is 0.342; in assay [2], -0.393; in assay [3] it was -0.0591; in [4], 0.606; in [5], -0.0653; in assay [6], 0.777. In addition, the composite z-score is 0.79 in assay [7], -0.0173 in assay [9] and -0.169 in [10]. The z-score in assay [8] is -1.55 (inactive).
In the case of `CCOC(=O)C[C@H]1[C@H](OC(=O)c2ccccc2-c2ccccc2)[C@@H](NC(=O)c2ccccc2)c2cc(OCCCO)ccc2N1C(=O)c1ccccc1`, the composite z-score was -0.304 in [1]; 0.0919 in assay [2]; -0.0885 in assay [3]; 0.585 in [4]; 0.494 in assay [5]; 0.127 in assay [6]. The results for the composite z-score in assay [7], in [9] and in assay [10] were 0.0357, 0.0801 and 0.0274, respectively. Also, the z-score in assay [8] is 0.0899 (inactive).
Consider `CC(C)C(CO)N1C(=O)[C@@H]2[C@H]3C(=O)OCC=C[C@H]3OC23C=CCN(C(C)(C)C)C(=O)[C@@H]13` (stereo not given in full), for which the composite z-score in assay [1] is -0.0718; in [2], -0.141; in assay [3], -0.155; in assay [4], -0.724; in assay [5], -0.456; in [6] it was -0.807. The composite z-score in [7] is -1.03; in assay [9], -0.346; in [10] it was -0.128. Besides, the z-score in [8] is -0.221 (inactive).
For `C[C@]1(C(=O)NCC(F)(F)F)c2ccccc2C(=O)N(Cc2ccccc2)[C@H]1c1ccc(CO)cc1`, the composite z-score in assay [1] was 0.472; in [2] it was -1.34; in [3] it was -0.167; in assay [4] it was -0.358; in assay [5], -1.52; in [6], 0.794. For the same compound, the composite z-score in [7] was 0.711; in assay [9], -0.0961; in assay [10], -0.0003. Also, the z-score in assay [8] was -1.48 (inactive).
With `Cc1ccc(F)cc1S(=O)(=O)N[C@@H]1CCN(Cc2cccc3[nH]ccc23)C1`, the composite z-score in assay [1] is 1.05; in [2], 0.871; in assay [3], -0.0894; in [4], 0.513; in [5], 0.37; in assay [6], 1.38. The values for the composite z-score in [7], in assay [9] and in assay [10] were 0.379, -0.0112 and -0.0994, respectively. Also, the z-score in assay [8] was -0.762 (inactive).
Regarding `COc1ccc(C(O)C2C=CC3C(=O)N(c4ccccc4)C(=O)C3N2Nc2ccccc2F)cc1` (stereo not given), the composite z-score in [1] was 0.109; in assay [2], 0.67; in assay [3] it was -0.0747; in assay [4], -0.0293; in [5], 1.4; in assay [6] it was 1.8. Also, the composite z-score in assay [7] was 1.18; in assay [9] it was 0.115; in assay [10], -0.0296. Moreover, the z-score in assay [8] is 0.425 (inactive).
As to `CN(C)C(=O)[C@@]1(Cc2ccccc2)COC(c2ccc(OCCCO)cc2)=N1`, the composite z-score in [1] was 0.862; in assay [2] it was -0.111; in assay [3], 0.0412; in [4], -0.055; in assay [5] it was -0.266; in assay [6] it was 1.81. The composite z-score in assay [7] is 0.61; in assay [9] it was -0.341; in assay [10], 0.217. In [8], the z-score is -0.698 (inactive).
As to `CO[C@H]1O[C@H](CO)[C@@H](OC(=O)c2ccc(Br)cc2)[C@@H]2OC(=O)[C@H](Cc3ccccc3)C/C=C/C[C@@H](Cc3ccccc3)C(=O)O[C@@H]12`, the composite z-score in assay [1] is -0.287; in [2] it was 0.418; in [3], -0.0048; in assay [4], 0.706; in assay [5], 0.496; in [6], 1.64. Besides, the values for the composite z-score in assay [7], in assay [9] and in assay [10] were 0.615, -0.024 and -0.0645, respectively. Also, the z-score in [8] was -0.215 (inactive).
For the compound `CCOC(=O)C1=CC[C@@H](c2ccccc2)N(S(=O)(=O)c2ccc(C)cc2)[C@H]1C=Cc1ccccc1`, the composite z-score is 0.162 in [1]; -0.0855 in assay [2]; -0.04 in assay [3]; 0.694 in [4]; 0.471 in assay [5]; 0.941 in assay [6]. In addition, the composite z-score in assay [7] came to 0.918; in assay [9] it was 0.47; in assay [10] it was 0.0373. For the same compound, the z-score in assay [8] was -3.49 (inactive).
Regarding `CN(C)C(=O)[C@@]1(CCC(=O)OC(C)(C)C)N=C(c2ccc(OCCCO)cc2)O[C@H]1c1ccccc1CN=[N+]=[N-]`, the composite z-score in [1] was -0.0162; in [2], 1.01; in assay [3], 0.0408; in assay [4], 0.39; in assay [5] it was 1.06; in assay [6], 1.92. Further, the composite z-score came to 1.28 in assay [7], 0.717 in assay [9] and 0.0373 in assay [10]. The z-score in [8] is -0.119 (inactive).
As for `CCOC(=O)C1=CCN(S(=O)(=O)c2ccc(C)cc2)C1c1ccccc1` (stereo not given), the composite z-score is -0.0137 in [1]; 0.229 in assay [2]; -0.0232 in [3]; 0.535 in assay [4]; 1.5 in [5]; 1.44 in assay [6]. Moreover, the composite z-score in assay [7] stood at 1.2; in [9] it was 0.439; in [10], 0.113. Also, the z-score in assay [8] is -0.158 (inactive).
